Compound activity from PubChem BioAssay.
The entries come from a sample that favours hits as a whole.
Pf Dd2 growth: Plasmodium falciparum Dd2 growth inhibition; AID 1347417; 120,000 compounds, 4.3% hits; P. falciparum Dd2 growth, SYBR Green, 72 h; Potency, µM (series often up to 28.9 µM), for the others: top-dose activity, negative = inhibition, usual class: inhibitors; active = well fitted inhibition curve with a large enough effect;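 note: plate controls were DMSO vehicle for no effect and reference drug for full effect; nearly all actives have a fitted effect of over 65% in size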
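Readout: SYBR Green fluorescence, 485 nm excitation, 535 nm emission, after ~16 h lysis at 37C. Before that, Dd2-infected red cells (2.5% hematocrit) grew 72 h with compound, 29 uM top final concentration.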
Starred values were filed as active, the others as inactive; i = inactive; [ ] = another dose, or the depositor's remark. Potency is the fitted concentration of half-maximal effect.

SMILES	Pf Dd2 growth
COc1cc(=O)n2c(c1C(=O)NCC1CCOc3ccccc3C1)CCNCC2 (stereo unspecified)	-5.4%
O=C(C[C@@H]1CCNC[C@@H]1Cc1cc(CSc2ccccc2)on1)N1CCCCC1	i
CCOc1ccc(Nc2c3c(nc4nncn24)CCC3)cc1	-6.8%
CCN(CC1CCCN(CCc2cccc(OC)c2)C1)C(=O)c1cc(C)no1 (stereo unspecified)	10µM*
CC(=O)N1CCc2c(sc3c2c(=O)n(Cc2ccccc2)c(=O)n3Cc2ccccc2F)C1	i
CN1C(=O)c2ccccc2Sc2ccc(NC(=O)N3CCN(c4ccccc4F)CC3)cc21	12.6µM*
CC1=C[C@@H](CNC(=O)c2ccccc2)[C@H](C(C)C)C[C@H]1Cc1nnc(-c2cncn2C)o1	-5.8%[44.1 µM]
COc1cc(Cl)c(C)cc1NC(=O)CN1c2ccccc2S(=O)(=O)c2ccccc21	-7.1%
CC1=C[C@@H](CNC(=O)CC(C)(C)CC(=O)O)[C@H](C(C)C)C[C@H]1Cc1nc2c(C)cccc2[nH]1	-23.7%
O=C(NCc1ccnc2[nH]ccc12)C1CCCC1	5.3%[44.1 µM]
CC(C)CN1C(=O)CCc2cc(NC(=O)c3ccc(N(C)C)cc3)ccc21	-25.5%
COc1ccc(CN2C=C(C(=O)OCc3noc(C)n3)C(C)=NS2(=O)=O)cc1	13.7%
Cn1ncc(N2CCCC(CC(=O)NCc3ccccc3F)C2)cc1=O (stereo unspecified)	9.1%
COc1ccc(NC(=O)c2sc3nc(C)c(C(=O)Nc4ccc(Cl)cc4)c(-c4ccc(Br)cc4)c3c2N)cc1	-2.5%
O=C(c1cn(C2CNC2)nn1)N1CCCC1	4.6%
Cc1cc(C)c2nonc2c1S(=O)(=O)N1C[C@@H](N(C)C)[C@H](C(C)C)C1	11.2µM*
O=C1[C@@H]2C[C@@H](CN2CC2CC2)Oc2ccccc2N1Cc1ccc(OC(F)(F)F)cc1	3.98µM*
CCNC(=O)N1CCCCCCNC(=O)[C@@H]2CCCC[C@@H]21	3.5%
Cc1ccccc1-c1nc(CS(=O)(=O)CC(=O)Nc2c(C)cccc2C)c(C)o1	4.2%
CC(C)NC(=O)N1Cc2ccccc2OC2(CCN(C(=O)c3cccc4[nH]ccc34)CC2)C1	11.2µM*
COc1ccccc1C(=O)NCC1Cn2cccc2C(=O)N1CC(C)C (stereo unspecified)	-25.0%
OCCOCCn1cnc(-c2ccccc2)c1-c1ccc(-n2cccn2)cc1	-25.4%
COc1ccc(-c2nn(-c3ccccc3C)cc2CN2CCCN(C)CC2)cc1F	7.94µM*
O=C(c1ccc2c(c1)N(Cc1ccccc1F)C(=O)c1ccccc1S2=O)N1CCOCC1 (stereo unspecified)	-20.1%
CC(C)C[C@@H]1N[C@H](C(=O)NC2CCC2)Cc2cn(CC3CC3)c3cccc1c23	14.1µM*
SMILES	Pf Dd2 growth
O=S(=O)(NCC1CCOCC1)c1ccccc1F	17.6%
CCOc1cc(C2c3c(oc4cc(C)cc(C)c4c3=O)C(=O)N2CCO)ccc1O (stereo unspecified)	18.6%
CC(C)NC(=O)N1CCC2(CC1)CN(C(=O)c1ccc3[nH]ccc3c1)Cc1ccccc1O2	12.6µM*
CN1CC(=O)N(C2CCNCC2)Cc2c(NCCN3CCOCC3)ncnc21	13.7%
CCNC(=O)CCc1c(CC)nn(-c2ccc(OC)cc2)c1Oc1cccc(F)c1	i
COc1ccc(C(=O)N2CCc3nc(C(C)C)nc(-c4ccc(O)cc4)c3C2)cc1	8.91µM*
O=C(Nc1ccc(-c2nnc3n2CCCC3)cc1)c1ccc(Cl)cc1	5.01µM*
COC(=O)c1ccc2c(c1)N(Cc1ccc(F)cc1)C(=O)c1ccccc1S2	5.2%
O=C(c1ccco1)N1CCCC(CCc2cccc(F)c2)C1 (stereo unspecified)	-10.0%
Cc1ccccc1CN1Cc2nc(-c3cncnc3)ccc2OCC1=O	-6.2%[44.1 µM]
CC1CCN(S(=O)(=O)c2ccc3c(c2)oc(=O)n3CC(=O)O)CC1	21.8%
O=c1c2cc3c(cc2n(Cc2cccc(Cl)c2)c(=O)n1Cc1nc(-c2ccccc2)no1)OCO3	15.6%
N#Cc1ccccc1CN1C(=O)NC(c2cccnc2)(C2CCNCC2)C1=O (stereo unspecified)	-8.3%
COCC(=O)NC1CCC12CCN(C(=O)C1CCOCC1)CC2 (stereo unspecified)	-16.1%
CCOCc1nc(C2CCCN(C(=O)c3ccc(C)c(F)c3)C2)no1 (stereo unspecified)	119.6%
CN1CCC(N(C(=O)NCCc2ccccc2)C2CCOCC2)CC1	-17.8%
COc1ccc(C(=O)N2CCC3(CC2)CC(O)CCO3)c(C)c1 (stereo unspecified)	6.7%
COc1ccc(C(C)NC(=O)c2cc3c(N4CCSCC4)nc(C)cn3n2)cc1OC (stereo unspecified)	i
c1ccc(CN2CCc3c(sc4ncnc(N5CCOCC5)c34)C2)cc1	7.94µM*
O=C(CN1C(=O)NC(c2ccc(Cl)cc2)C2=C1COC2=O)Nc1ccc(Cl)cc1F (stereo unspecified)	-19.3%
Cc1ccccc1OCC(=O)Nc1ccc2nc(SCCOc3ccccc3)sc2c1	-10.2%
COc1ccc(CNC(=O)CSc2n[nH]c(-c3ccc(OC)cc3)n2)cc1	i
O[C@@H]1C[C@@H](c2nc(-c3ccc(C(F)(F)F)cc3)no2)N(Cc2cccc(OC(F)(F)F)c2)C1	i
CC(C)(C)OC(=O)N1CCC(c2c(C(=O)N3CCC(c4ccccc4)C3)cnn2-c2ccc(Cl)cc2)CC1 (stereo unspecified)	4.47µM*
O=C1CCC(CCC(=O)N2CCCC2c2ccc(F)cc2)(Cc2cccc3ccccc23)N1 (stereo unspecified)	-12.9%
SMILES	Pf Dd2 growth
O=C1Nc2ccccc2CN(Cc2ccncc2)C12CCNCC2	0.5%
COc1ccc(/C=C/c2nc(C#N)c(N3CCCCCC3)o2)cc1OC	-15.0%
O=C1CC2CCN(Cc3ccc(F)cc3)CC2CCN1 (stereo unspecified)	3.9%[44.1 µM]
Cc1cc(Br)ccc1NC(=O)Cn1cc(S(=O)(=O)N2CCN(c3ccccc3F)CC2)c2ccccc2c1=O	5.8%
O=C(Nc1cnc(-c2ccc(Cl)cc2)nc1)c1ccccc1Cl	i
CCCN(C(=O)C(=O)Nc1ccc2nc3n(c(=O)c2c1)CCCCC3)c1ccc(OCC)cc1	-16.3%
CNC(=O)NC[C@H]1CCN(Cc2ccc(C#N)cc2)C[C@H]1N(C)C	29.5%
CCN1CCN(CCCNC(=O)CN2CC3CC(C2)[C@H]2CCCC(=O)N2C3)CC1 (stereo partly specified)	-22.2%
CC(C)NC(=O)N1CCN(c2cccc(C=O)c2)C(=O)C1	43.8%[44.1 µM]
CCN1C(=O)C2(CCN(S(=O)(=O)c3cccc(C)c3)CC2)c2ccccc21	i
CC1(C)[C@H](Cc2cc(CN3CCOCC3)on2)C[C@@H]1N	-16.7%[44.1 µM]
COCCCN1CC2(CCC1=O)CCN(c1ncnc3onc(C)c13)CC2	-0.3%
